High-throughput results deposited in PubChem BioAssay by National Center for Advancing Translational Sciences (NCATS).
Pf Dd2 inh: qHTS Primary assay for Inhibitors of Plasmodium falciparum Dd2 growth in vitro | P. falciparum Dd2 growth, SYBR Green, 72 h | Potency, µM (top dose mostly 28.9 µM), for inactives: at the highest dose activity, negative = inhibition, hits mostly inhibitors | 4.3% of 120,000 active; active = well fitted inhibition curve with a large enough effect;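 note: plate controls were DMSO vehicle for no effect and reference drug for full effect; nearly all actives have a fitted effect of over 65% in size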
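Infected erythrocytes (Dd2, 0.3% parasitemia, 2.5% hematocrit final) are added to compound in RPMI-1640/Albumax II medium, grown 72 h at 37C in low oxygen, then lysed with saponin/Triton-X containing SYBR Green and read by fluorescence.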
* = called active by the depositor; i = inactive; [ ] = remark or other dose. This is one part of a sample in which hits are shown more often than they occur. Potency is the fitted concentration of half-maximal effect.

SMILES	Pf Dd2 inh
CC(C)c1noc(CCn2ccnc2-c2cnc[nH]2)n1	-2.4%
Cc1ccc(-n2cc(CN3CCC(CCO)CC3)c(-c3cccc(C)c3)n2)cc1	10µM*
CC1(c2ccccc2)N(Cc2ccccc2)C(=O)OC12CCN(C(=O)CN1CCOCC1)CC2 (stereo not given)	i
CCCCS(=O)(=O)N1CCc2nn(CCOC)c(=O)n2CC1	5.2%
COc1ccc(-c2cc([C@H]3CN4CC[C@H]3C[C@@H]4CNC(=O)NC(C)C)nc(C)n2)cc1OC	i
COc1cccc(-c2ncc3c(n2)OCCN(Cc2ccc(F)cc2F)C3=O)c1	-21.2%[44.1 µM]
O=C(COc1ccccc1)N(Cc1cccnc1)c1nc2ccc(Cl)cc2s1	-20.8%
Cc1ncc2c(N3CC4CCC(C3)N4CC(F)(F)F)nc3ccccc3n12	5.01µM*
Cc1nc(-c2ccccc2)cc([C@H]2CN3CC[C@H]2C[C@@H]3CNC(=O)CCCC(=O)O)n1	19.8%[44.1 µM]
CC(C)Oc1cccc(-c2nnc(CCC(=O)NC3CCCCC3)c(=O)[nH]2)c1	-7.5%
COc1cc(OC)c(NC(c2nnc(-c3ccccc3)o2)c2ccc(F)cc2Cl)cc1Cl (stereo not given)	6.31µM*
CN1CCc2nc3sc(C(=O)c4ccc(F)cc4)c(N)c3cc2C1	-7.1%
O=C(O)CC1COCCN1C(=O)c1cc(-n2cccn2)ccc1Cl (stereo not given)	18.3%
Cc1nc(-c2cccs2)cc([C@H]2CN3CC[C@H]2C[C@@H]3CNC(=O)N2CCOCC2)n1	i
CCn1ccc(C(=O)N2CCC3(CC2)NCCc2c3[nH]c3ccccc23)n1	-27.6%
Cc1ccccc1Nc1c(-c2ccc(Cl)s2)nc2c(C)cccn12	-10.7%
Cc1ccccc1C(=O)N1CCC2(CC1)N=C(c1ccc(Br)cc1)NO2	i
COc1ccc(-c2nc(C(C)C)nc3c2CN([S+](=O)([O-])c2cccc(OC)c2)CC3)cc1	i
O=[S+]1([O-])NCC2(CCN(CC3CCCC3)C2)Oc2ncccc21 (stereo not given)	12.6µM*
Cc1nc(-c2cccs2)cc([C@H]2CN3CC[C@H]2C[C@@H]3CNS(C)(=O)=O)n1	i
O=C(Cc1cccc(Cl)c1)N1CCCC(c2nn(-c3ccccc3)c(=O)[nH]2)C1 (stereo not given)	i
Cc1ccc(S(N)(=O)=O)cc1C(=O)N[C@H]1[C@H]2CCO[C@H]2[C@@H]1N1CCCC1	-3.3%
C=C[C@H]1CN2CC[C@H]1C[C@@H]2CNS(=O)(=O)c1ccc(Cl)cc1	-6.5%[44.1 µM]
CCC1(N2CCN(C(=O)COc3cccc(Cl)c3)CC2)CCN(C(=O)NC)C1 (stereo not given)	10µM*
COc1cccc(N2CC(C(=O)N3CCC(C(=O)NCC4CC4)C3)NC2=O)c1 (stereo not given)	-18.9%
SMILES	Pf Dd2 inh
COc1cccc(N2C(=O)NC(=NC3CCCC3)C23CCN(Cc2ccc(F)cc2)C3)c1 (stereo not given)	12.6µM*
COc1cc(OC)c(-c2c(-c3ccccc3)ncn2CCF)cc1OC	10µM*
O=Cc1cccc(-c2ccccc2F)c1	1.7%[76.6 µM]
CN(C)C(=O)c1cccnc1OC1CCN(S(=O)(=O)c2ccc3c(c2)CCC3)C1 (stereo not given)	i
O=C(Cc1ccccc1)N1CCC(Oc2cnc3c(ccn3-c3cncnc3)c2)CC1	12.6µM*
CCOc1ccc2oc(=O)cc(CN3CCN(c4ccccc4)CC3)c2c1	i
CCN1CCCCC12Cc1ccccc1CN(C(=O)C1CCN(C)CC1)C2 (stereo not given)	-16.8%
Cc1nc(-c2cccs2)cc([C@H]2CN3CC[C@H]2C[C@@H]3CNC(=O)c2ccccc2)n1	7.94µM*
Cc1ccc(Cl)cc1NC(=O)c1ccc(-c2nc(CSc3ccccc3)c(C)o2)cc1	i
COc1ccccc1-c1nnc2n1C(C(=O)NC(C)C)CC2 (stereo not given)	-8.7%
O=C(NCC1CC1)C1CCCN(c2nc3ncccc3o2)C1 (stereo not given)	12.8%[44.1 µM]
Cc1ccc(NC(=O)CN2C(=O)NC3(CCC(C)CC3)C2=O)cc1C (stereo not given)	i
COc1ccc(-c2cc([C@H]3CN4CC[C@H]3C[C@@H]4COC(=O)NC3CCCCC3)nc(C)n2)cc1	i
O=c1c2ccccc2nc(/C=C\c2ccc(F)cc2)n1-c1ccccc1F	i
CN1CC2(CCN(Cc3ccccn3)CC2)CC1C(=O)N1CCOCC1 (stereo not given)	-0.6%
CCCNC(=O)N1CC[C@@H](CC(=O)O)[C@@H](CC2=NCCc3ccc(C(C)(C)C)cc32)C1	-11.2%[44.1 µM]
C#C[C@H]1CN2CC[C@H]1C[C@@H]2CNS(=O)(=O)c1ccc(Cl)cc1	5.01µM*
Cc1cccc(NC(=O)Cn2c(N(C)Cc3ccccc3)nc(C)cc2=O)c1	5.01µM*
COc1ccc(C(=O)NC[C@H]2C[C@@H]3CCN2C[C@@H]3c2cc(-c3ccc(F)cc3)nn2C)cc1	i
CCc1cccc(NC(=O)Cn2c(N(C)Cc3ccccc3)nc(C)cc2=O)c1	i
COc1cc(NC(=O)C2CCN(c3nnc(C)c4c(C)n(-c5ccccc5)nc34)CC2)cc(OC)c1	-16.0%
CC(C)NC(=O)NC[C@H]1O[C@@H](CC(=O)NCCN(C)C)[C@H](O)[C@@H]1O	53.2%[44.1 µM]
COc1cc(=O)n2c(c1C(=O)NCC1CCOc3ccccc3C1)CCNCC2 (stereo not given)	-5.4%
COc1ccc(C(=O)N2CCCC3(C2)NC(=O)c2ccccc2O3)cc1 (stereo not given)	-12.8%
COc1ccc(CCC(=O)NC2CCc3nn(C)c(=O)n3CC2)cc1OC (stereo not given)	10.8%
SMILES	Pf Dd2 inh
Cc1cccc(NC(=O)CC2=C3CCCCC3N(C)C2=O)c1 (stereo not given)	-11.7%
COC[C@@H]1[C@H](C(=O)N2CCN(c3ccccn3)CC2)CCC(=O)N1C	17.3%
CCN(CC)CCNCc1ccc(-c2ccccc2)o1	3.16µM*
O=C(N[C@H]1CCOC[C@H]1C1CCOCC1)c1ccccc1-c1ncc[nH]1	-24.2%
CCOCC(=O)N1CCC2(CC1)CN(C1CCC1)CC2COC (stereo not given)	i
COc1cccc(N2CCN(C(=O)c3noc(-c4ccc(C)cc4)n3)CC2)c1	62.0%
CCC(CC)c1cc([C@H]2CN3CC[C@H]2C[C@@H]3COC(=O)Nc2ccc(C(C)(C)C)cc2)nc(-c2ccncc2)n1	1.26µM*
Cc1ccc(OCC(=O)N2CCC(Cc3nc(-c4ccccc4)no3)CC2)cc1	i
O=C(C1CN(c2cccc(Cl)c2)C(=O)N1)N1CCOCC1 (stereo not given)	2.8%[44.1 µM]
O=C1Nc2ccccc2C12CCN(c1cc(C3CC(O)C3)ncn1)CC2 (stereo not given)	-26.3%
CC[C@H]1CN(C(=O)c2ccnc(Cl)c2)CC[C@H]1CC(=O)NCc1cccnc1	0.7%[44.1 µM]
Cc1cc(C)n(CCc2nc3c4ccccc4nc(N4CCN(c5ccccc5F)CC4)n3n2)n1	39.1%
Cc1cc(C(=O)N2CC3CC(C2)[C@H]2CCCC(=O)N2C3)no1 (stereo not given in full)	-0.7%
COCCN1CC2(CCCN(c3cc(C)c4ccccc4n3)C2)CCC1=O (stereo not given)	-8.1%
COC(=O)c1ccc2nc(CO[C@H]3CN(Cc4cccc(C#N)c4)C[C@H]3F)[nH]c2c1	-1.9%[44.1 µM]
O=C(CCc1cc2n(n1)CCCNC2)NC1CCCN(c2ncccn2)C1 (stereo not given)	-0.4%
CCNCc1ccc(-c2ccc(F)cc2)o1	i
Fc1ccc(-c2ccc(CNCCSc3nnnn3-c3ccccc3)o2)cc1Cl	46.0%
C#C[C@H]1CN2CC[C@H]1C[C@@H]2CNS(=O)(=O)c1cccs1	8.91µM*
Cc1nc(-c2ccco2)cc([C@H]2CN3CC[C@H]2C[C@@H]3CNC(=O)c2cccs2)n1	8.91µM*
CCn1c(CC2CCNCC2)nn(Cc2cc(C3CCCCC3)no2)c1=O	-11.2%
COC(=O)c1ccc2nc(CO[C@H]3CN(Cc4cnn(C)c4)C[C@H]3F)[nH]c2c1	-22.3%[44.1 µM]
CCNCc1ccc(-c2ccc(Cl)cc2)o1	12.6µM*
